Screening data (PubChem BioAssay)
Shown are actives, neighbours in structure and some others; about 32% of the full set was active somewhere.
CYP2C9 act – activators of human CYP2C9; activation factor at 5 µM; AID 1024; actives 1.4% (n = 96,000); recombinant CYP2C9, luciferin-H conversion, luminescence; stronger effect = higher value; factor 1 = untreated enzyme, 0 = blocked;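 active = activation factor of 2 or more for CYP2C9 at a 5 µM dose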;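 also: 0 = sulfaphenazole-blocked wells and 1 = vehicle-only wells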
PostGolgi ctrl – yeast control strain growth, post-Golgi counter-screen; efflux-deficient yeast background strain, growth absorbance A615, 16 h; inhibition, % at 10 µM; actives 5% (n = 98,000)
PostGolgi yeast – growth inhibition of a yeast mutant, post-Golgi transport screen | actives 0.9% (n = 98,000) | post-Golgi transport phenotypic cell assay | inhibition, % at 10 µM | AID 739;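 also: yeast cells grown in 1536-well plates; yeast grown about 18 h at 30C before absorbance read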
CYP2C19 act – increases human CYP2C19 enzyme activity | 96,000 tested, under 10 active | recombinant CYP2C19, luciferin-H EGE luminescence; stronger effect = higher value; 0 = fully inhibited enzyme, 1 = untreated enzyme | activation factor at 5 µM | P33261;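 active = activation factor of at least 2 at 5 µM in the primary screen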;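 also: 0 = wells with 2.5 mM tranylcypromine and 1 = vehicle-only wells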
Target sequence (P33261 whole entry, looked up): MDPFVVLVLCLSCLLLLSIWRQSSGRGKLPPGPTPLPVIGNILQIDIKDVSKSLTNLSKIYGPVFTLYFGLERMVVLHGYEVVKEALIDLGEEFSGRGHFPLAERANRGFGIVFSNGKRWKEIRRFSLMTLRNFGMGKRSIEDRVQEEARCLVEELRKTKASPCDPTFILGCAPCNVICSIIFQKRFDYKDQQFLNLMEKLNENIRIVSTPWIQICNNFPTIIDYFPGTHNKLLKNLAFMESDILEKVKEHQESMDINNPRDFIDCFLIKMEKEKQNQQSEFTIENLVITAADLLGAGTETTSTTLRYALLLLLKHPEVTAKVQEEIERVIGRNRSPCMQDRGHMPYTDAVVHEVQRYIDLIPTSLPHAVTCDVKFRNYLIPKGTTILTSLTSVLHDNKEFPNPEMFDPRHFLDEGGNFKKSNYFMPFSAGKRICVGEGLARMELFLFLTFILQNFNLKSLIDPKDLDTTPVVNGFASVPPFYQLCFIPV
CYP2C9 inhib – blocks human cytochrome P450 2C9. P11712. AID 777. inhibition, % at 5 µM. CYP2C9 Supersomes, luciferin-H conversion, luminescence. actives 20% (n = 96,000);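 active = blocking of liver enzyme CYP2C9 beyond about 50% at 5 µM, limit read from the data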
CYP2C19 inh – human CYP2C19 inhibition; CYP2C19 Supersomes, luciferin-H EGE luminescence, 30 min; AID 778; actives 21% (n = 96,000); inhibition, % at 5 µM;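 active = CYP2C19 inhibition above a set limit at 5 µM in the primary screen, cut at about 50% in these data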;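 also: plate controls were negative control wells for no effect and 2.5 mM tranylcypromine positive control for full effect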
The depositor's hits bear a star; nt = not tested or not shown. Rule as the data show it, unless noted: active = inhibition above about 30%; inactive = the rest.

SMILES | CYP2C9 act | PostGolgi ctrl | PostGolgi yeast | CYP2C19 act | CYP2C9 inhib | CYP2C19 inh
CCOC(=O)N1CCC(NC(=O)c2ccc(CNS(=O)(=O)c3ccc(F)cc3)cc2)CC1 | 0.7 | 1 | -7 | 1 | 33 | 4
CCCCC(CC)CNC(=O)c1cccs1 (stereo unspecified) | 0.1 | 13 | -4 | 0.1 | 91* | 88*
N#Cc1c(C(F)(F)F)cc(-c2ccccc2)nc1SCc1nc(N)nc(N2CCOCC2)n1 | 0.2 | 45* | -2 | 0.2 | 80* | 81*
Nc1cc(-c2ccc(Cl)cc2)nn1S(=O)(=O)c1cccc2nsnc12 | 0.1 | 66* | 58* | 0.1 | 86* | 94*
CCOC(=O)N1CCN(S(=O)(=O)c2ccc(OC)c(Cl)c2Cl)CC1 | 1.9 | 13 | 13 | 0 | -94 | 99*
CS(=O)(=O)Nc1ccc(S(=O)(=O)N2CCOCC2)cc1 | 1 | 6 | 5 | 1 | 4 | 3
CCn1c(CSc2nc3ccccc3s2)nnc1SCC(=O)c1ccc2c(c1)OCCO2 | nt | 26 | 3 | nt | nt | nt
Cc1ccc(C(=O)Nc2cccc(C(=O)NCc3ccco3)c2)cc1 | 0.2 | 3 | -8 | 0.9 | 83* | 12
Cc1ccc(C)c(NC(=O)Cn2nc(C(F)(F)F)cc2C2CC2)c1 | 1.2 | -6 | -5 | 0.5 | -16 | 49
CC(C)OC(=O)CCC1(C(=O)O)CCC(=O)NC1 (stereo unspecified) | 1.1 | -3 | -11 | 1.1 | -15 | -12
O=C(NCC(=O)N(c1ccccc1)C(C(=O)NCC1CCCO1)c1ccccc1)c1ccco1 (stereo unspecified) | 1.2 | 9 | -1 | 0.9 | -18 | 14
O=c1cnnc(NCc2ccccc2)[nH]1 | 1.1 | 10 | -1 | 1.1 | -5 | -15
O=C(CCSCCC(=O)NCc1cccs1)NCc1cccs1 | 0.4 | 0 | 6 | 0.6 | 62* | 35
O=C(N/N=C\c1cc(Br)cs1)C1COc2ccccc2O1 (stereo unspecified) | 0.9 | 37* | 7 | 0.9 | 13 | 10
Cc1ccc(-c2ccc(CCC(=O)O)n2-c2cccc(O)c2)cc1 | 0.4 | 5 | 9 | 0.6 | 57* | 44
COc1ccc(NC(=O)CSc2nc3c(c(=O)n2-c2ccc(F)cc2)SCC3)cc1 | 0.4 | 9 | -8 | 0.6 | 62* | 41
C=CCNc1nc(-c2ccc(OC)cc2OC)cs1 | 1.1 | 10 | 0 | 0.4 | -8 | 57*
N#Cc1ccccc1Cn1c(=O)n(C2CCCC2)c(=O)c2ccccc21 | 0 | 30* | 5 | 0.1 | 96* | 86*
c1ccc(-c2nnc3sc(Cc4cccs4)nn23)cc1 | nt | 30* | 3 | nt | nt | nt
CCCCOc1ccc(CSc2n[nH]c(C)n2)cc1 | 0.7 | 20 | -1 | 0.6 | 28 | 38
CSc1nc(N)nc(SCC(=O)C(C)(C)C)c1C#N | 0.3 | 10 | 4 | 0.6 | 73* | 44
COc1cccc(OC)c1C(=O)Nc1cc(C)on1 | 1.1 | 7 | -1 | 0.9 | -11 | 5
CN(CC(=O)NCCC1=CCCCC1)S(=O)(=O)c1ccc2c(c1)c(=O)n(C)c(=O)n2C | 1.5 | 1 | 0 | 0.7 | -54 | 26
CCCCNc1cc(C)oc(=O)c1C(C)=O | 1.1 | -6 | -1 | 1.1 | -14 | -12
O=C(NCc1cccs1)C1CCN(S(=O)(=O)c2cccc3cccnc23)CC1 | 1.8 | nt | 7 | 0.5 | -77 | 54*
SMILES | CYP2C9 act | PostGolgi ctrl | PostGolgi yeast | CYP2C19 act | CYP2C9 inhib | CYP2C19 inh
O=C1C=C(NCc2ccco2)C2(CCCCC2)O1 | 0.9 | 0 | -9 | 0.9 | 7 | 8
O=C1CCC(C(=O)NC2(C(=O)NC3CCCCC3)CCCCC2)N1 (stereo unspecified) | 1.1 | 9 | -2 | 0.9 | -13 | 8
CN(C1=C(N2CCCCC2)C(=O)c2ccccc2C1=O)c1ccccc1 | 0.1 | 33* | -1 | 0.1 | 90* | 95*
O=C(CCN1C(=O)c2ccccc2C1=O)Nc1ccccc1C(=O)N1CCOCC1 | 1.4 | 3 | 5 | 1.1 | -42 | -14
O=c1cc(N2CCCCC2)c(-c2ccccc2)nn1Cc1c(Cl)cccc1Cl | 0.6 | 46* | -4 | 0.7 | 45 | 27
O=C(c1cn(-c2ccccc2)nc1-c1ccncc1)N1CCCCC1 | 0.5 | 5 | -6 | 0.5 | 48 | 52*
O=C(Cc1cscn1)c1ccc(O)cc1O | 1.2 | -3 | 9 | 1 | -16 | -2
O=C(CNS(=O)(=O)c1ccc(Br)s1)N1CCN(c2ncccn2)CC1 | 0.4 | 11 | -3 | 0.6 | 61* | 42
COc1ccc(F)cc1S(=O)(=O)NC1CCCCCC1 | 0.6 | 5 | -1 | 0.7 | 38 | 35
O=c1c2ccccc2nc(-c2ccccc2)n1CCCn1ccnc1 | 0.3 | 24 | 9 | 0.3 | 70* | 72*
COc1ccccc1OCCNC(=O)c1ccccc1C | 1.6 | 1 | -1 | 0.5 | -61 | 47
O=c1c([N+](=O)[O-])cc(C(F)(F)F)cn1Cc1c(Cl)cccc1Cl | 0.8 | 6 | 0 | 0.5 | 20 | 46
Cc1ccc(N2CCN(C(=O)N3CCCC3)CC2)cc1C | 0.5 | 1 | -9 | 0.2 | 53* | 81*
Cc1ccc(C(=O)c2nc3c(n2O)CCCC3)cc1 | 1 | 1 | 10 | 1 | 1 | -5
Cc1ccc(N2C(=O)N(CC(=O)N3CCCc4ccccc43)C(=O)C2C)cc1 (stereo unspecified) | 1 | -9 | -6 | 0.9 | 4 | 12
COc1ccccc1CN1C(=O)C2CC=CCC2C1=O (stereo unspecified) | 1.2 | 5 | -4 | 0.7 | -17 | 30
COc1ccc(-c2ccc(-c3nnn(CC(C)=O)n3)cc2)cc1 | 1.1 | 8 | -1 | 1 | -12 | -1
CCCN(CCC)CCNc1c(N2CCN(C(=O)OCC)CC2)c(=O)c1=O | 1.1 | 5 | -3 | 1.1 | -13 | -12
Cc1c(C(=O)N2CCOCC2)[nH]c2c1C(=O)CC(c1ccccc1Cl)C2 (stereo unspecified) | 1.2 | 21 | -1 | 1.1 | -24 | -8
CCOC(=O)c1c2c(c(=S)n(-c3ccccc3)c1N)CCC2 | 0.5 | 17 | 4 | 0.4 | 54* | 60*
COCc1cc(C)c2c(N)c(C#N)sc2n1 | 1.4 | 11 | -9 | 0.7 | -36 | 29
CC(C)N(Cc1nc(-c2ccccc2)no1)C(=O)CCCN1C(=O)c2ccccc2C1=O | 0.3 | 3 | -7 | 0.3 | 67* | 67*
CCN(CC)S(=O)(=O)c1ccc(Nc2nc3ccccc3n3nnnc23)cc1 | 0.4 | 16 | 3 | 0.8 | 63* | 23
CCOC(=O)C1C(=O)CC(=O)CC1CC(C)SCC (stereo unspecified) | 1.1 | 2 | -2 | 0.9 | -10 | 6
